# Data published in PubChem BioAssay.
# Inconclusive results are not listed. Active and inactive are the calls of the source.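 The calls were made as follows, unless noted: active = growth inhibition above 25% in both replicates, a cutoff set 3 SD above the mean; inconclusive = above 25% in only one replicate; inactive = the rest.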
# Assays:
# [1] = Her2 expression decrease, cell viability multiplex – SKBR3 breast tumor cells, AlphaScreen, ATP viability, primary screen (AID 461;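 active = Her2 level under about 52% in both replicate screens, with viability over 70% of control, limit read from the data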;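 as to Her2 level: lower value means less Her2 protein in the cells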;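 as to viability: percent of carrier control wells set as 100% viability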); conditions: SKBR3 Her2 protein level, 18-24 h, measured here: SKBR3 viability, ATP luminescence, at 10 µM
# [2] = target: Receptor tyrosine-protein kinase erbB-2 (Homo sapiens) (UniProt P04626); assay: as above; conditions: 18-24 h, at 10 µM, stronger effect = lower value
# Chain of Receptor tyrosine-protein kinase erbB-2 (Homo sapiens) (P04626 whole entry, looked up): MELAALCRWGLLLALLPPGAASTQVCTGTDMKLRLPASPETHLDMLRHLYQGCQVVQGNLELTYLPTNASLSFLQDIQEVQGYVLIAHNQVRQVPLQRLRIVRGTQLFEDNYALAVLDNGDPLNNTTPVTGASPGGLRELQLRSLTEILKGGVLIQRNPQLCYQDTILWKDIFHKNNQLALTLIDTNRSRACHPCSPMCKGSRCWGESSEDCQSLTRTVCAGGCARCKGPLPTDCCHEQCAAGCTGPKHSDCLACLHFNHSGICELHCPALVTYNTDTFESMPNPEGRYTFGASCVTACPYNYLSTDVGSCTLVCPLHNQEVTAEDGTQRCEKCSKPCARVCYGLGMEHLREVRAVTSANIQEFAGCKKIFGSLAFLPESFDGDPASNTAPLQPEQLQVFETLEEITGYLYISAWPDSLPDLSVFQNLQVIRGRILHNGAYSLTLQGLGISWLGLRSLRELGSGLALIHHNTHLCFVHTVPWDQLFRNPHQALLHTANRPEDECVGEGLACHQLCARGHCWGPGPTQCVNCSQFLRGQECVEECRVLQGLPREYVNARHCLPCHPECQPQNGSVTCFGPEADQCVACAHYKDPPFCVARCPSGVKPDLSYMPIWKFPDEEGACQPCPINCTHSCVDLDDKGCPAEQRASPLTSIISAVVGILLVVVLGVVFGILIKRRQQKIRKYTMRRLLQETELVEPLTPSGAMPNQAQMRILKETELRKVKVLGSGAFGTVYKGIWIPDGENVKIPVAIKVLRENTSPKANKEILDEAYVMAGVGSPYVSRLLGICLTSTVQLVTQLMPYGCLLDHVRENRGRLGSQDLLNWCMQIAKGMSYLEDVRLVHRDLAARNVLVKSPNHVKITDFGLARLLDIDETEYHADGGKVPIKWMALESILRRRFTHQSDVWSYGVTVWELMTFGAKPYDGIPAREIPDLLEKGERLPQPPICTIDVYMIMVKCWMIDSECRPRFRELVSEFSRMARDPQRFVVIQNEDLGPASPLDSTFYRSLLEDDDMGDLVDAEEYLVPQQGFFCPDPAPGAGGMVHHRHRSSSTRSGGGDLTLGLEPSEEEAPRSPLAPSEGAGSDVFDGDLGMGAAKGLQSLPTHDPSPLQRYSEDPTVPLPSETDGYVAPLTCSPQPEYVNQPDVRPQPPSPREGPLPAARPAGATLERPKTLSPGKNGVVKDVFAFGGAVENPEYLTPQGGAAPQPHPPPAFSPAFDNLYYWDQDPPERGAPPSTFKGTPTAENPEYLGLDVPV
# [3] = reduced viability of SK-BR-3 breast cancer cells – cell-based, 24 h, human, pilot screen (AID 572;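 active = viability at or below 10% of carrier control in both of two separate runs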;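 also: compound exposure lasted between 18 and 24 h rather than exactly 24 h; 100% = carrier-treated control wells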); conditions: SK-BR-3 viability, CellTiter-Glo luminescence, at 10 µM, stronger effect = lower value
# [4] = HUVEC growth inhibition – cell-based, human, primary screen (AID 575;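 active = viability at or below 30% in both replicate assays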;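 also: 100% = median of untreated cell wells with 0.1% DMSO on each plate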); conditions: HUVEC proliferation, CellTiter-Glo luminescence, 72 h; at 10 µM; stronger effect = lower value
# [5] = H69AR cell proliferation blockers – human, duplicate replicates, primary screen (AID 580;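 active = viability at or under a set limit in both replicates, limit being median viability minus 3 SD, cut at about 48% in these data, passing the limit was not always enough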;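 also: 100% = mean luminescence of untreated wells and 0% = no signal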); conditions: H69AR lung tumor cells viability, ATP luminescence, 72 h; at 10 µM; stronger effect = lower value
# [6] = MRP1 drug-resistance reversers in H69AR cells – cell-based, doxorubicin co-treatment, pilot screen (AID 601;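 active = viability loss from added drug above about 55%, and viability with drug at most 40%, in both replicates, limit read from the data, passing the limit was not always enough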); conditions: CellTiter-Glo, 72 h, at 10 µM; for differential viability (reversal): stronger effect = higher value
# [7] = yeast transport mutant growth inhibition pilot in 384-well plates, post-Golgi transport modulator project (AID 636; in the data active = inhibition above about 31%); conditions: absorbance 615 nm, about 18 h, stronger effect = higher value
# [8] = growth suppression of yeast trafficking mutant, preliminary HTS, modulators of trafficking downstream of Golgi apparatus project, 1536-format plate, OD 615 nm (AID 637; in the data active = inhibition above about 30%); conditions: yeast transport mutant growth, absorbance 615 nm, 18 h; stronger effect = higher value
# [9] = S. cerevisiae growth inhibition in permissive medium (OD615), pilot counter-assay for S. cerevisiae lifespan shortening project, permissive growth control (AID 705); conditions: OD615, 24 h, at 10 µM, stronger effect = higher value
# [10] = S. cerevisiae growth inhibition in restrictive medium, OD615, pilot screen, restrictive growth control, yeast lifespan reduction project (AID 706;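 active = growth inhibition above a set limit, 3 SD over mean compound inhibition, in both replicates, cut at about 43% in these data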;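 also: modified DeaD lifespan yeast strain shifted to restrictive glucose medium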); conditions: OD615, 48 h, at 10 µM, stronger effect = higher value
# [11] = doxorubicin toxicity protection in MRP-1 cells – H69AR cells, CellTiter-Glo, duplicate, MRP-1 activator project, pilot screen (AID 807;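 active = viability increase at or above a cutoff of the median across tested compounds plus 3 SD, cut at about 8.5% in these data, passing the limit was not always enough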;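 also: compound pretreatment 18-22 h then 72 h combined with doxorubicin; 0% = doxorubicin alone and 100% = vehicle without doxorubicin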); conditions: H69AR viability with doxorubicin, CellTiter-Glo luminescence; at 10 µM; stronger effect = higher value
# [12] = viability of HCT116 without oncogenic beta-catenin – human colon tumor cells, pilot screen (AID 823;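 active = cell viability at or below a set limit in both duplicate runs, the limit being the all-compound median minus 4 SD, cut at about 23% in these data, passing the limit was not always enough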;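 also: 0% = wells killed by 20 µM Hyamine and 100% = untreated DMSO cell wells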); conditions: HCT116 beta-catenin knockout viability, CellTiter-Glo, 60 h; at 10 µM; stronger effect = lower value
# [13] = viability of PTEN-null HCT116 cells – cell-based, HCT116 clonal line, CellTiter-Glo, pilot screen (AID 824;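 active = viability at or below 27.92% in each of two runs, the all-compound median minus 4 SD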;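 also: 0% = 20 µM Hyamine control and 100% = vehicle cell control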); conditions: HCT116 PTEN-deleted viability, 60 h, at 10 µM, stronger effect = lower value
# [14] = RAM pathway blockade in budding yeast – dse1pr::URA3 reporter, 5-FOA selection, pilot screen (AID 869;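 active = inhibition over a set limit, the all-compound mean plus 3 SD, in both replicate runs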;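 also: 0% = DMSO wells with no growth and 100% = 10 µM 1-NA-PP1 with full growth; RAM network block rescues cells from 5-FOA so hits raise OD615 growth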); conditions: S. cerevisiae dse1pr::URA3 5-FOA growth, OD615, 2 d; at 10 µM; stronger effect = higher value; strain carries analog-sensitive mutant Cbk1 kinase
# [15] = RAM signaling pathway blockade in yeast – S. cerevisiae, Pdr1DBD-CYC8 efflux-inhibited sensitized strain, primary screen (AID 1298;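 active = RAM network inhibition above 8.4% in each of two replicates, 3 SD over the compound average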;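 also: 0% = DMSO untreated cells without growth and 100% = 10 µM 1-NA-PP1 full growth; higher means more yeast growth rescued from 5-FOA killing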); conditions: S. cerevisiae cbk1-as DSE1-URA3 strain, 5-FOA growth OD615, 2 d; at 50 µM; stronger effect = higher value
# [16] = H69AR cells + 2 uM doxorubicin, measured here: viability with 2 uM doxorubicin, stronger effect = lower value
# [17] = H69AR cells, compound alone cytotoxicity
Compound,viability [1],Her2 level [2],viability [3],viability [4],viability [5],differential viability (reversal) ([6]; H69AR cells + 2 uM doxorubicin),"viability [6, 16]","viability [6, 17]",inhibition [7],inhibition [8],growth inhibition [9],growth inhibition [10],viability increase [11],viability [12],viability [13],inhibition [14],RAM network inhibition [15]
COc1ccccc1N1C(=O)CCC1(C#N)c1ccccc1 (stereo not given),97%,102% (inactive),97% (inactive),104% (inactive),117% (inactive),20.5% (inactive),96.9%,117%,0.68% (inactive),-3.49% (inactive),-7.28% (inactive),0.615% (inactive),-1.56% (inactive),108% (inactive),99.7% (inactive),1.52% (inactive),2.81% (inactive)
COc1ccccc1NC(=O)N(C1CCCC1)C1CCN(C(C)=O)CC1,77.5%,89.5% (inactive),77.5% (inactive),112% (inactive),88.3% (inactive),0.61% (inactive),87.6%,88.3%,0.77% (inactive),-8.83% (inactive),-2.26% (inactive),-27.4% (inactive),-2.01% (inactive),92.4% (inactive),94.7% (inactive),0.72% (inactive),5% (inactive)
CC1CCN(C(=O)CSCC(=O)Nc2nc(-c3cccs3)cs2)CC1,86%,80.5% (inactive),86% (inactive),67% (inactive),91.1% (inactive),4.54% (inactive),86.6%,91.1%,-1.33% (inactive),-1.15% (inactive),1.36% (inactive),-5.56% (inactive),-4.14% (inactive),100% (inactive),92.1% (inactive),0.24% (inactive),-0.16% (inactive)
CCCCCOc1ccc(C2NC(=O)NC2=O)cc1 (stereo not given),97%,109% (inactive),97% (inactive),102% (inactive),106% (inactive),18.2% (inactive),88.1%,106%,-4.93% (inactive),-3.5% (inactive),-7.17% (inactive),-19.9% (inactive),-1.63% (inactive),101% (inactive),94.5% (inactive),0.245% (inactive),1.57% (inactive)
COc1c(C(=O)Nc2c(C)n(C)n(-c3ccccc3)c2=O)ccc2ccccc12,97%,104% (inactive),97% (inactive),99.3% (inactive),113% (inactive),25.5% (inactive),87%,113%,-1.07% (inactive),-6.45% (inactive),-2.42% (inactive),-6.28% (inactive),-0.81% (inactive),98.8% (inactive),98.3% (inactive),0.775% (inactive),4.37% (inactive)
Cc1ccc2oc(=O)c3cnn(CC(=O)N4CCCc5ccccc54)c3c2c1,100%,98.5% (inactive),100% (inactive),89.8% (inactive),74.8% (inactive),13.9% (inactive),60.9%,74.8%,-2.67% (inactive),-0.82% (inactive),-12.4% (inactive),-5.59% (inactive),-3.17% (inactive),91.3% (inactive),82.3% (inactive),3.85% (inactive),6.86% (inactive)
CCn1c(-c2cc(Br)ccc2O)n[nH]c1=S,99%,88.5% (inactive),99% (inactive),107% (inactive),98% (inactive),0.39% (inactive),97.6%,98%,-4.59% (inactive),3.02% (inactive),-10% (inactive),-14.2% (inactive),-1.24% (inactive),98.9% (inactive),96.8% (inactive),1.45% (inactive),0.78% (inactive)
CCCc1nnc(NC(=O)NCCN2C(=O)C3C4C=CC(C4)C3C2=O)s1 (stereo not given),110%,121% (inactive),110% (inactive),96.6% (inactive),97.8% (inactive),5.61% (inactive),92.2%,97.8%,1.87% (inactive),-13% (inactive),-2.99% (inactive),6.19% (inactive),-0.68% (inactive),101% (inactive),101% (inactive),-0.135% (inactive),3.27% (inactive)
CCc1ccccc1N1CC23C=CC(O2)C(C(=O)O)C3C1=O (stereo not given),102%,93.5% (inactive),102% (inactive),101% (inactive),86.7% (inactive),-2.65% (inactive),89.3%,86.7%,-7.2% (inactive),0.83% (inactive),1.68% (inactive),-5.72% (inactive),1.1% (inactive),96% (inactive),102% (inactive),0.365% (inactive),1.2% (inactive)
O=C(NCCSc1c[nH]c2ccccc12)c1ccc(Br)o1,104%,94.5% (inactive),104% (inactive),47.8% (inactive),54.6% (inactive),-21.1% (inactive),75.8%,54.6%,-2.93% (inactive),1.17% (inactive),-10.7% (inactive),-12.6% (inactive),-3.97% (inactive),106% (inactive),93.6% (inactive),1.83% (inactive),3.28% (inactive)
